# Screens as filed in PubChem BioAssay.
# In the library only some 1.1% were active in any assay of this set; here they are far more common.
# OPRM1-OPRD1 inv – inverse agonists of MOR-DOR heterodimerization, primary screen, cell-based, luminescence | Mu-type opioid receptor (Homo sapiens) + Delta-type opioid receptor (Homo sapiens), … | cell-based MOR-DOR heterodimer luminescence, inverse agonism | inhibition, % at 9.3 µM | actives 0.21% (n = 340,000) | AID 504357, 2011; in the data active = inhibition above about 22%, passing the limit was not always enough;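 also: 0% = cells with DMSO and 100% = wells without cells with DMSO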
# HTR5A ag ctr – HTR5A agonists in luminescence cell assay, primary screen, counter-screen for OPRM1-OPRD1 heterodimer agonist project, full-deck HTS; cell-based; AID 504692, 2011; actives 0.61% (n = 340,000); activation, % at 9.3 µM; 5-hydroxytryptamine receptor 5A (Homo sapiens), P47898; in the data active = activation mostly above about 9.5%, no sharp cut-off; inactive = mostly below about 7.6%;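 also: 0% = cells with vehicle only and 100% = reference agonist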
# Target sequence (P47898 whole entry, looked up): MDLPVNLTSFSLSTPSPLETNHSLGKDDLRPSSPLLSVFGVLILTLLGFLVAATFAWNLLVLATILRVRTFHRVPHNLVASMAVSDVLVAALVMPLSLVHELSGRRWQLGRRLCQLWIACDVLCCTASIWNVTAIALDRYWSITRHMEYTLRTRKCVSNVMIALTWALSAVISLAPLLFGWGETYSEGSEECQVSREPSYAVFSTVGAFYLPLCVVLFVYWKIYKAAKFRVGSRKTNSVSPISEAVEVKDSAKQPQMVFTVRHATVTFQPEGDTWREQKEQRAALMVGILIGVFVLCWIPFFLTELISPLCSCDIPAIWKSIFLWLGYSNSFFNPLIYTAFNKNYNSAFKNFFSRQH
# HTR5A inv ag – HTR5A inverse agonists in luminescence cell assay, primary screen, counter-screen for OPRM1-OPRD1 heterodimer inverse agonist project, full-deck HTS. 5-hydroxytryptamine receptor 5A (Homo sapiens), P47898. HTR5A cell line, inverse agonism. inhibition, % at 9.3 µM. actives 0.083% (n = 340,000). AID 504634, 2011; in the data active = inhibition mostly above about 23%, no sharp cut-off; inactive = mostly below about 18%;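 also: 0% = cells with DMSO and 100% = no-cell wells with DMSO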
# OPRM1-OPRD1 ag – agonists of OPRM1-OPRD1 heterodimerization, primary screen, cell-based, luminescence | Mu-type opioid receptor (Homo sapiens) + Delta-type opioid receptor (Homo sapiens), … | cells | activation, % at 9.3 µM | actives 0.3% (n = 340,000); in the data active = activation above about 18%;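 also: 0% = vehicle-treated cells and 100% = reference agonist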
# Numbers without * were called inactive.
SMILES,OPRM1-OPRD1 inv,HTR5A ag ctr,HTR5A inv ag,OPRM1-OPRD1 ag
C=CCNC(=S)N1CCN(S(=O)(=O)c2ccc(C)cc2)CC1,4.1,12.4*,-11.2,-0.8
Cc1ccc(C(C)C)c(OCC(O)CN(C)Cc2ccccc2)c1 (configuration not stated),-25.1,11.8*,-44.4,5.6
S=C(NCCN1CCOCC1)Nc1ccc(Cl)c(Cl)c1,-8.7,3.3,-8.7,1.2
Cc1ccc(CNC(=S)Nc2ccc(NS(=O)(=O)c3ccc(C)cc3)cc2)cc1,-21.4,11.5*,11.2,4.1
CC(C)(C)C1=CC(=O)C(=O)C(C(C)(C)C)=C1,-184.5,4.6,-11.9,36.3*
CCOc1ccccc1NC(=O)CSc1cn[nH]n1,5.2,2.9,-7.3,-0.9
COc1ccc(CNC(=O)[C@@H]2CC=C[C@@H]3CCN(Cc4ccc(Cl)c(Cl)c4)C(=O)[C@@H]32)cc1,7.9,-4.0,11.6,-1.4
CCc1ccccc1S(=O)(=O)Cc1ccc(C(=O)NC(C)C)o1,13.6,12.6*,-34.9,-2.6
O=C(CSc1nc(O)cc(=O)n1-c1ccc(Cl)c(Cl)c1)Nc1ccc(Cl)cc1Cl,-12.3,10.4*,8.3,1.8
O=C(N/N=C/c1cccc2ccccc12)c1ccc(CN2CCOCC2)cc1,7.2,11.9*,-41.9,-1.6
COC(=O)C1=C(C)N(Cc2ccccc2)C(=NCC(C)C)N[C@H]1c1cccc(C(F)(F)F)c1,-53.9,5.5,-9.1,9.5
CC(C)CCNC(=O)C(=O)Nc1ccc2c(c1)N(S(=O)(=O)c1cccs1)CCC2,26.6,2.5,16.3,-5.5
O=C(NC1CCCCCC1)C1CCCN(c2ncccn2)C1 (configuration not stated),7.7,5.5,-15.6,-1.2
CC1(c2ccc3noc(-c4cccc(F)c4)c3c2)OCCO1,-60.6,10.6*,-26.2,12.8
CCN(CC)CCNC(=O)c1ccc(NC(=O)c2cc(S(=O)(=O)N3CCCCC3)ccc2C)cc1,8.2,12.3*,-30.8,-1.5
CSc1ccc(/C=C(\NC(=O)c2ccco2)C(=O)N2CCCCC2)cc1,5.2,-1.7,7.8,-1.6
CC(=O)Nc1ccc(S(=O)(=O)N2CCC(C(=O)NCCC(=O)Nc3nccs3)CC2)cc1,15.2,3.2,-23.1,-2.8
COc1ccc(N(CC(=O)NC2CCS(=O)(=O)C2)S(=O)(=O)c2cc(C)ccc2C)cc1 (configuration not stated),-7.4,2.6,-10.1,1.5
Cc1ccc(NC(=S)NNC(=O)Nc2ccccc2)cc1,33.7*,-11.4,29.4*,-5.8
CCCCC(=O)Nc1sc2c(c1C(=O)OCC)CCC(C=O)=C2Cl,-5.2,12.3*,3.8,0.9
CCN(c1ccccc1)S(=O)(=O)c1ccc(C(=O)N(CCCN(C)C)c2nc3cc4c(cc3s2)OCO4)cc1,-163.5,0.7,18.9,31.5*
NC(=O)c1ccccc1NC(=O)CCCc1ccccc1,17.5,-2.1,7.8,-3.8
Cc1ccc(C)c(N(C(=O)CNC(=O)c2ccco2)C(C(=O)NC2CCCCC2)c2cccnc2)c1 (configuration not stated),19.8,3.1,-23.5,-3.2
O=C(/C=C/c1ccco1)OCC(=O)c1cccc([N+](=O)[O-])c1,29.2*,1.1,-3.2,-4.5
CC(C)CCN(C(=O)c1cc(=O)[nH]c2ccccc12)c1c(N)n(Cc2ccccc2)c(=O)[nH]c1=O,10.6,6.8,-16.6,-2.6
SMILES,OPRM1-OPRD1 inv,HTR5A ag ctr,HTR5A inv ag,OPRM1-OPRD1 ag
O=C(Nc1ccc(N2CCCCC2)c(C(=O)O)c1)c1ccco1,-11.9,10.1*,-22.3,2.0
O=C(Nc1ccc(N2CCN(C(=O)c3ccco3)CC2)cc1)c1ccc([N+](=O)[O-])cc1Cl,-1.8,10.1*,0.2,0.6
COc1cccc(CNC(=O)CCS(=O)(=O)c2cccc3nonc23)c1,-2.9,13.5*,20.0,0.5
CC(=O)OCCNc1cc(Sc2nc3ccccc3[nH]2)c2nonc2c1[N+](=O)[O-],35.1*,-6.3,-0.8,-6.3
O=C(Nc1ccon1)c1sc2cc(Cl)ccc2c1Cl,5.6,3.0,-4.3,-1.7
CCOC(=O)c1c(C)[nH]c(C)c1C(=O)COC(=O)CCc1ccccc1,4.7,13.1*,-5.0,-1.2
CCCc1nnc(NC(=O)CCC(=O)N2CCCCC2CC)s1 (configuration not stated),12.0,9.9*,-15.3,-2.2
COc1ccc(-c2cn[nH]c2-c2ccc(OCc3ccccc3)cc2O)cc1,-60.1,1.7,-5.3,11.4
Cc1noc(C)c1Cc1c(Cl)cccc1Cl,-10.3,2.6,4.1,2.2
Cc1cccc2c1NC(=O)C2=O,41.1*,-1.5,6.0,-8.2
CC(C)CC(C(=O)NC1CCCCC1)N(Cc1ccccc1)C(=O)c1snc(C(N)=O)c1N (configuration not stated),-37.5,1.4,-3.7,5.0
Cc1cccc2c3c([nH]c12)CCN(C)C3,-2.4,2.0,-7.5,0.5
CSc1ccc(CN(C)CC(=O)Nc2c(F)cccc2F)cc1,0.9,2.3,-5.8,-0.2
CC(C)CC1NC(=O)N(CC(=O)Nc2ccc3c(c2)OCCO3)C1=O (configuration not stated),10.4,11.0*,-19.2,-2.7
CCOC(=O)/C=C/[C@H]1CCc2cccc(C)c2O1,-30.3,-0.2,-41.6,5.5
CCOC(=O)c1csc(NC(=O)c2ccc(S(=O)(=O)N(CC)CC)cc2)n1,-6.2,12.1*,-25.7,1.2
Cc1ccc(NC(=S)Nc2ccc(S(=O)(=O)N3CCOCC3)cc2)cc1S(=O)(=O)N1CCOCC1,-9.7,1.5,-3.9,1.9
Cc1ccc(-c2csc(NC(=O)CSc3nnc4c(n3)[nH]c3ccccc34)n2)cc1,-28.0,13.4*,-49.1,5.4
CCN(CC)S(=O)(=O)c1ccc(N2CC(C(=O)Nc3cccc(C(=O)NC4CC4)c3)CC2=O)cc1 (configuration not stated),13.6,-3.9,8.2,-3.6
CC(C)(C)c1ccc(COn2ccnc2)cc1,20.3,-1.1,2.6,-3.9
CCc1cc2c(COC(=O)c3cccc(NS(C)(=O)=O)c3)cc(=O)oc2cc1O,-85.8,11.9*,-16.4,10.4
CCC(=O)N1CCc2cc(S(=O)(=O)NCCC(=O)NCc3ccccc3OC)ccc21,8.8,11.2*,-5.0,-1.7
Cc1cc(C)c2nc(-c3ccncc3)cc(C(=O)N3CCN(Cc4ccccc4Cl)CC3)c2c1,1.3,12.6*,-9.7,-0.2
CCCOc1ccc(Br)cc1/C=N/NC(=O)c1cc(OC)c(OC)c(OC)c1,-17.9,4.2,-27.2,3.5
O=C(CN(Cc1ccccc1)C(=O)CCl)c1cccc(Br)c1,-152.4,37.8*,-14.8,33.2*
Clc1ccccc1CN1CCN(CCCc2ccccc2)CC1,-42.0,-2.5,6.8,9.0
O=C(c1ccco1)N1CCCN(Cc2nc(-c3cccs3)no2)CC1,12.3,-2.3,7.1,-2.3
C=CCN1C=C2C(=O)C(C)(OC(=O)C3CCCC3)C(=O)C(c3ccccc3)=C2C=C1CCCC(=O)OC (configuration not stated),-32.5,12.2*,22.4,5.9
